Assay outcomes (PubChem)
A selection: hits, their analogues and other compounds. The true share with any hit is near 2.7%.
TRPM1 prom inh: inhibitors of MITF-dependent TRPM1 promoter reporter, primary screen, cell-based, SK-MEL-5, single point, luciferase; SK-MEL-5 TRPM1 promoter luciferase, 24 h; inhibition, % at 12.5 µM; actives 0.83% (n = 330,000); AID 488899, 2010;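 active = mean inhibition across replicates of 60% or more, whatever share of single replicates reaches that level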
KKLEB tox: cytotoxicity in KKLEB CF airway cells, primary screen, cytotoxicity control for CF NF-kB inhibitor project, cell-based, uHTS, fluorescence assay plates | AID 602141, 2011 | KKLEB CF airway cells viability, ATPlite luminescence, overnight; hits give low values; cells stimulated with P. aeruginosa culture filtrate | activity change (cytotoxicity), % at 5 µM | actives 0.36% (n = 360,000);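 active = corrected activity change at or below -50% at 5 µM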
Shn3 3UTR inh: reduction of Shn3 3'UTR firefly luciferase signal, primary screen, Schnurri-3 inhibitor project, cell-based, Clone20 osteoblasts, set 2. actives 0.52% (n = 360,000). inhibition, % at 12.5 µM. Clone20 osteoblast Shn3 3'UTR firefly luciferase, 24 h;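 active = mean inhibition of at least 75% with every replicate also reaching 75%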;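 note: 0% = median of neutral control wells and 100% = pilot-screen positive control compound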
CF NFkB inh: inhibitors of PAF-induced NF-kB signaling, primary screen, cell-based, GFP fluorescence, uHTS; KKLEB NF-kB-GFP reporter, GFP fluorescence overnight; inhibition, % at 5 µM; actives 0.86% (n = 360,000);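 active = at least 50% inhibition at 5 µM, scaled per plate between neutral and stimulator controls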;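 note: PAF is a Pseudomonas aeruginosa culture filtrate used as stimulus; plate controls were PAF-stimulated DMSO wells for no effect and unstimulated DMSO wells for full effect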
Peg3 promoter: Peg3 promoter-driven luciferase inhibitors, primary screen, cell-based, HeLa, luciferase luminescence | HeLa PEG-Prom luciferase reporter, overnight | inhibition, % at 20 µM | actives 1.7% (n = 360,000) | AID 588405, 2011;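 active = inhibition of at least 50% at 20 µM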
HIF-2a block: HIF-2a reporter inhibitors, primary screen, luminescence, 786-0 RCC cells. 786-0 RCC cells HIF-2a reporter, luciferase luminescence, overnight. inhibition, % at 18.8 µM. actives 0.72% (n = 360,000);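 active = inhibition of the luminescence signal of 40% or more relative to plate controls, in a single-dose primary screen at 18.75 µM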
* marks the source's active call; other numbers are inactive results; . = no result given.

SMILES | TRPM1 prom inh | KKLEB tox | Shn3 3UTR inh | CF NFkB inh | Peg3 promoter | HIF-2a block
CCCCCN(C(=O)CCC(=O)OCc1ccc(C(C)C)cc1)c1c(N)n(CCCC)c(=O)[nH]c1=O | 4 | -54* | 54 | 54* | 11 | -5
CCC(=O)OCOc1ccc(/C=C2/CCC(CN(C)C)C2=O)cc1 (configuration not stated) | 67* | -2 | 78 | -4 | 100* | 93*
O=C(c1ccc(N2CCOCC2)c([N+](=O)[O-])c1)N1CCCC(C(F)(F)F)C1 (configuration not stated) | -5 | 15 | 8 | -13 | -7 | 2
CN(C)c1ncnc2c1C(c1ccccc1)C(C)(C)O2 (configuration not stated) | 0 | -16 | 96* | 10 | 7 | 11
O=C1c2cccc(OCC(=O)N3CCCc4ccccc43)c2CCN1Cc1ccc(Br)cc1 | 3 | -14 | 51 | 5 | 58* | -15
CCOC(=O)C1=C[C@@H](c2ccccc2)N(S(=O)(=O)c2ccc(C)cc2)[C@H]1c1cccc(Cl)c1 | . | -2 | -26 | 29 | 11 | 16
COc1ccc(/C=C2/SC(=O)N(CCC(=O)Nc3ccccc3)C2=O)cc1OC | 4 | -54* | -3 | 60* | 10 | -10
CC(=O)NC(c1cc(Cl)c2ccccc2c1O)C(C)C (configuration not stated) | 7 | -15 | 27 | 4 | -5 | 12
COCCCNC(=O)c1ccccc1Oc1ccccc1 | 3 | 3 | 43 | -7 | 3 | 13
Cc1cccc(NC(=O)CSc2nc3ccccc3c(=O)n2C)c1C | . | -9 | 87* | 6 | 19 | 6
COc1ccccc1C=NN=C(NN=Cc1ccccc1OC)NN=Cc1ccccc1OC | 88* | -4 | 43 | 34 | 3 | -147
CCCOc1ccc(-c2nnc(-c3ccncc3)o2)cc1 | -42 | -53* | -93 | 0 | -281 | -167
O=C(O)CN1C(=O)C2C3CC(C2C1=O)C1C(c2ccc(F)cc2)c2sc(=O)[nH]c2SC31 (configuration not stated) | -3 | 16 | 3 | -11 | -8 | -3
O=C1CCc2cccc(O)c2N1 | 5 | 10 | 94* | 21 | 1 | 6
CC1(C(=O)NCc2ccccc2)CN(S(C)(=O)=O)CC(=O)N1C1CCN(Cc2ccccc2)CC1 (configuration not stated) | . | . | . | . | . | 5
C=CCn1cc(CN2CCC(C(=O)Nc3cccc(-c4cccc(Cl)c4)c3)CC2)c(C)n1 | 75* | -7 | 14 | 15 | -109 | 9
CC1CCCN(CCCNC(=O)c2cc3c(s2)-c2ccccc2OC3)C1 (configuration not stated) | 30 | -10 | -10 | 10 | 75* | -9
O=C(Nc1ccccc1N1CCOCC1)c1cccc2ccccc12 | . | 5 | -8 | 13 | 18 | -2
CCCCN(C=O)c1c(CC)nc2ccc(C(=O)NCCc3c[nH]c4ccccc34)cn12 | . | -7 | 8 | 3 | 3 | 4
COc1ccc(CC(N)c2csc(NC(=O)Nc3ccc(OC)cc3)n2)cc1 (configuration not stated) | . | -6 | 1 | -19 | 15 | -5
CCOc1cc(CNC2CCCC2)cc(Cl)c1OCc1ccc(F)cc1 | 15 | -21 | 36 | 11 | 91* | -1
CC1CCCN(C(=O)COC(=O)c2cc(-c3cccs3)nn2-c2ccccc2)C1 (configuration not stated) | -3 | 7 | 1 | 8 | -7 | 3
Cc1ccc(C(=O)OCC(=O)N2CCOCC2)cc1 | -47 | -15 | -50 | 15 | -120 | -109
O=C(C(=O)N1CCCCC1)c1c(-c2ccccc2)[nH]c2ccccc12 | -6 | 5 | -4 | -8 | 18 | 13
